AC50 data for 35 compounds are collected here from article PMC6792352, “Limited Chemical Structural Diversity Found to Modulate Thyroid Hormone Receptor in the Tox21 Chemical Library” (Environmental Health Perspectives, 2019).

Counter-ions that a name gives are not always drawn.

The assay has as its system thyroid hormone receptor (endogenous TRα and TRβ). Further details: species or system GH3-TRE-Luc (rat pituitary); GH3-TRE-Luc luciferase reporter, antagonist mode against 1 nM T3, loss of signal, qHTS. To be noted: read-out: Average AC50 (uM) GH3-TRE-Antag, antagonist mode, 1 nM T3, no GH3 cytotoxicity hit.
On to `CCCCCCCCCCCCCCC(Br)C(=O)O` (centres unmarked) [2-Bromohexadecanoic acid], for which the AC50 – broadly, the concentration giving half of the maximal activity seen – amounted to 53.6 µM.
To `Cc1c(Nc2ncccc2C(=O)O)cccc1C(F)(F)F` [Flunixin meglumine] belongs 2.85 µM; to `CCCCCCCCCCCC(=O)N(C)CC(=O)O` [N-Dodecanoyl-N-methylglycine], over 90 µM; to `CC(C)c1cccc(C(C)C)c1N1C(=O)c2ccc(O)cc2C1=O` [5HPP-33], 5.01 µM.
Take `Oc1ccc2c(c1)OCO2` [Sesamol]: the AC50 is over 90 µM.
The figure for `C#Cc1cccc(Nc2ncnc3cc(OCCOC)c(OCCOC)cc23)c1` [Erlotinib] is 21.9 µM; for `CCN(CCCCOC(=O)c1ccc(OC)c(OC)c1)C(C)Cc1ccc(OC)cc1` (centres unmarked) [Mebeverine hydrochloride] it is 13.7 µM; for `Nc1nc(N)c2nc(CNc3ccc(C(=O)N[C@@H](CCC(=O)O)C(=O)O)cc3)cnc2n1` [4-Aminofolic acid] it is 25.2 µM.
In the case of `C[C@]12CC[C@@H]3c4ccc(O)cc4CC[C@H]3[C@@H]1CC[C@H]2O` [17alpha-Estradiol], the AC50 turned out to be 27 µM.
To `CC(C)=CC1C(C(=O)OC(C#N)c2cccc(Oc3ccccc3)c2)C1(C)C` (centres unmarked) [Cyphenothrin] belongs 79.9 µM; to `COC(=O)N(C(=O)N1CO[C@@]2(C(=O)OC)Cc3cc(Cl)ccc3C2=N1)c1ccc(OC(F)(F)F)cc1` [Indoxacarb], 9.12 µM.
The figure for `Nc1ccc(C(=O)Oc2ccccc2)c(O)c1` [Phenyl 4-aminosalicylate] is 49.5 µM.
`CCN(CC)c1ccc2c(C)cc(=O)oc2c1` [7-Diethylamino-4-methylcoumarin]: the concentration at half-maximal activity (AC50) was found to be 85.7 µM.
The figure for `CC(O)(CS(=O)(=O)c1ccc(F)cc1)C(=O)Nc1ccc(C#N)c(C(F)(F)F)c1` (centres unmarked) [Bicalutamide] is 35.3 µM; for `CCOC(=O)C(C)Oc1ccc(Oc2cnc3cc(Cl)ccc3n2)cc1` (centres unmarked) [Quizalofop-ethyl] it is 78.2 µM; for `Clc1cc(C(Cl)(Cl)Cl)cnc1Cl` [2,3-Dichloro-5-(trichloromethyl)pyridine] it is 40.5 µM.
With `CC(Oc1ccc(Oc2ncc(C(F)(F)F)cc2Cl)cc1)C(=O)O` (centres unmarked) [Haloxyfop], the AC50 is 58.9 µM.
In the case of `Brc1ccc(Oc2ccccc2)cc1` [p-Bromodiphenyl ether], the AC50 was 44.7 µM.
As to `CC1(C)[C@H](/C=C(\Cl)C(F)(F)F)[C@@H]1C(=O)O[C@@H](C#N)c1cccc(Oc2ccccc2)c1` [?-Cyhalothrin], the AC50 worked out at 33.9 µM.
For `Cc1cc(C(C)(C)c2ccc(O)c(C)c2)ccc1O` [3,3'-Dimethylbisphenol A], the AC50 is 33.1 µM.
To `CCC(COC(=O)c1cc(OC)c(OC)c(OC)c1)(c1ccccc1)N(C)C` (centres unmarked) [Trimebutine maleate] belongs 16.3 µM; to `COc1cc(CNC(=O)CCCC/C=C/C(C)C)ccc1O` [Capsaicin], 34.4 µM.
To `O=C(c1ccccc1)C1CCCCC1` [Cyclohexylphenylketone] belongs 69.7 µM; to `CC(C)N(C(=O)COc1nnc(C(F)(F)F)s1)c1ccc(F)cc1` [Flufenacet], 53.2 µM.
Turning to `O=C1c2ccccc2C(=O)N1CCc1noc(-c2ccc(CN3CCCCCC3)s2)n1` [PharmaGSID_48172], the AC50 amounted to 75.2 µM.
The figure for `O=C(c1ccc(O)cc1)c1ccc(O)cc1O` [2,4,4'-Trihydroxybenzophenone] is over 90 µM.
The figure for `CCCCCCOc1ccccc1C(N)=O` [Exalamide] is 30.7 µM; for `C=CC(=O)OCCC#N` [2-Cyanoethyl prop-2-enoate] it is 62.7 µM; for `O=C(/C=C/C=C/c1ccc2c(c1)OCO2)N1CCCCC1` [Piperine] it is 73.5 µM.
The figure for `N=C(N)NC(=N)NCCc1ccccc1` [Phenformin hydrochloride] is over 20 µM; for `Clc1ccc(C2(Cn3cncn3)CC(Br)CO2)c(Cl)c1` (centres unmarked) [Bromuconazole] it is 72.5 µM.
As to `C/C=C(/CC[C@@H](C)[C@H]1CC[C@H]2C3=CC[C@H]4[C@H](C)[C@@H](O)CC[C@]4(C)[C@H]3CC[C@]12C)C(C)C` [Sitosterol alpha1], the AC50 stood at 40.6 µM.
For the compound `CCCCC[C@H](O)/C=C/[C@H]1[C@H](O)CC(=O)[C@@H]1C/C=C\CCCC(=O)O` [Dinoprostone], the AC50 came out at 4.68 µM.
The figure for `C/C=C1\C(=O)C[C@H]2[C@@H]3CCC4=CC(=O)CC[C@]4(C)[C@H]3CC[C@]12C` [Guggulsterone Z] is 39.2 µM.
`C[C@H]1O[C@@H](O[C@H]2[C@@H](O)C[C@H](O[C@H]3[C@@H](O)C[C@H](O[C@H]4CC[C@@]5(C)[C@H](CC[C@@H]6[C@@H]5C[C@@H](O)[C@]5(C)[C@@H](C7=CC(=O)OC7)CC[C@]65O)C4)O[C@@H]3C)O[C@@H]2C)C[C@H](O)[C@@H]1O` [Digoxin]: the AC50 is over 50 µM.
